Screening results: PubChem BioAssay, National Center for Advancing Translational Sciences (NCATS)
LDHA block: LDHA (human) enzyme inhibition | P00338 | purified LDHA, NADH/diaphorase-resazurin fluorescence; active compounds read low | activity change, % (values are at about 110 or 230 µM) | 0.15% of 480,000 active | AID 1347041; in the data active means activity change below about -30%; inconclusive means mostly about -25% to -30%
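Human LDH5 (2 nM) was incubated with 0.06 mM NADH and 0.2 mM pyruvate for 5 min at room temperature in Tris pH 7.4. Remaining NADH was coupled through diaphorase/resazurin, and resorufin fluorescence was read at 0 and 20 min.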
RGS4 inh: blocks human RGS4-accelerated GTP hydrolysis | P49798 | Transcreener GDP fluorescence polarization, RGS4-accelerated GTP hydrolysis | Potency, µM (titrated, usually from 114 µM), most hits filed as inhibitors | 0.039% of 390,000 active | AID 504845; active means well fitted inhibition curve with a large enough effect; inconclusive means small, poorly fitted or top-dose-only effect; inactive means no such curve, though single readings can be large or run the other way; further: nearly all actives have a fitted effect of over 75% in size
Target sequence (P49798 whole entry, looked up): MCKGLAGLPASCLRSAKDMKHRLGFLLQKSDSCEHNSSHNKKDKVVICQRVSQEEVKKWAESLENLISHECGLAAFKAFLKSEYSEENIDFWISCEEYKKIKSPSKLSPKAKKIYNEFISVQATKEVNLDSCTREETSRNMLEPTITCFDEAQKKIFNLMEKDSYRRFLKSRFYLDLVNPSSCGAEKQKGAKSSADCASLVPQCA
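MLSMR compounds (23 nl, pin-transferred) preincubated 10 min at room temperature with a 500nM (2x) first reagent, then RGS4 at 900nM (2x) plus Transcreener GDP mix added; fluorescence polarization (620/688 nm) read before and after 90 min at 30 °C.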
DRD3 agonist: activates the human D3 dopamine receptor. max activation, %. D3R DiscoveRx beta-arrestin cells, luminescence, 90 min. 0.58% of 410,000 active. P35462; in the data active means max activation above about 30%
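Agonist-mode cell screen: cells plated at 1500/well and incubated overnight at 37 °C, then exposed to library compounds for 90 min at 37 °C. Detection reagent was added for 30–60 min at room temperature, and luminescence was read.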
Akt phos inh: inhibitors of Akt phosphorylation; 0.32% of 360,000 active; AID 651550; Neuro2A IGF-stimulated pAkt S473 HTRF, 20 min; active compounds read low; activity change, % for hits at 50 µM; in the data active means activity change below about -80%; inconclusive means mostly about -51% to -80%
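Neuro2A cells in DMEM with 0.5% FBS, overnight at 37 deg C, given compound at single 50 µM final, then IGF (6 nM final) for 20 min at 37 deg C. Lysed; phospho-Akt Ser473 by HTRF after 24 h, 665/615 ratio.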
D3 antag: blocks the human D3 dopamine receptor. AID 652054. 2.5% of 360,000 active. D3R cells, DiscoveRx beta-arrestin luminescence, antagonist mode; active compounds read low. max response, negative = inhibition, %; in the data active means max response below about -50%; inconclusive means no clear call, values can overlap the other calls
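Cells expressing the human receptor were seeded at 1500 cells/well, incubated overnight at 37 degrees C in 5% CO2, then exposed to library compounds with dopamine controls for 90 minutes at 37 degrees C before luminescent detection.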
PI4K2A inh: blocks human PI4K2A kinase activity; activity change, negative = inhibition, % at 76.9 µM; AID 1346378; Q9BTU6; 0.13% of 420,000 active; purified PI4K2A, ADP-Glo luminescence, 1 h; active compounds read low; in the data active means activity change below about -50%; inconclusive means mostly about -30% to -49%
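ADP-Glo luminescence measured ADP generated by PI4K2A enzyme (4 ug/mL before mixing) with 1.2 mM PI substrate (pre-mix) and 300 microM ATP (pre-mix). Tris pH7.5 buffer with MgCl2, Triton X-100; 1 h reaction at ambient temperature.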
Hits are given with their value; n = inactive; u = inconclusive; x = not tested or not shown; ! = not active in a repeat. This is a sample that favours compounds with a hit; in the whole collection about 2.8% have one here.

SMILES	LDHA block	RGS4 inh	DRD3 agonist	Akt phos inh	D3 antag	PI4K2A inh
COc1ccccc1/C=C/CN1CCCC(CO)(Cc2cccc(Cl)c2)C1 (configuration not stated)	n	n	n	n	-59	n
COc1ccc(/C=C(/C(=O)c2cccs2)N2C=CC=CC2=C(C#N)C#N)cc1	n	u	n	n	-81.0	n
Clc1cccc(Cl)c1CNCCCSc1ncccn1	n	n	n	n	n	n
CNC(=O)COc1ccc(Cl)c2cccnc12	n	n	n	n	n	n
COc1ccccc1CC(C#N)C(=O)Nc1ccccc1C (configuration not stated)	n	x	x	x	x	x
O=C(CSc1cc(Cl)ccc1Cl)NC1CCCc2ccccc21 (configuration not stated)	n	n	n	n	n	n
Cc1c(/C=N/Nc2nc3ccccc3[nH]2)c2ccccc2n1C	n	n	n	n	u	n
O=C(NCCc1ccccc1)C1CCCN(S(=O)(=O)c2cnc[nH]2)C1 (configuration not stated)	n	n	n	n	n	n
C=C1C(O)[C@@H]2O[C@]3(CC[C@H](/C=C/C(C)[C@@H]4CC(C)=CC5(O[C@H](C[C@@](C)(O)CO)CCC5O)O4)O3)CC[C@H]2O[C@@H]1C(O)CC(C)[C@H]1OC2(CCCCO2)CCC1C (some centres not stated)	n	n	n	n	-78.5	n
CC1CCN(CCCNC(=O)c2n[nH]c(=O)c3ccccc23)CC1	n	n	n	n	-62	n
CN(CCOc1ccc(Cl)c(Cl)c1)Cc1ccccc1	n	n	n	n	-93	n
CN(C)CCN1CCN(C2CN(Cc3cn(Cc4ccc(Cl)cc4)nn3)S(=O)(=O)C2)CC1 (configuration not stated)	n	x	n	n	-50.6	n
O=C(c1ccco1)N1CCN(C(=O)c2ccco2)CC1	n	x	n	n	n	n
CN(CCOc1ccccc1Cl)Cc1ccccc1	n	n	n	n	-76	n
COc1ccc(C2c3sc(=O)[nH]c3SC3C(=O)N(c4ccccc4)C(=O)C32)cc1 (configuration not stated)	n	n	n	n	n	n
COc1ccc2cc3cc(C(=O)NCCN4CCN(Cc5ccccc5)CC4)oc3nc2c1	n	n	n	n	-61	n
COc1ccc(NC(=O)C2(N(C)C(=O)Cc3nc(N)n[nH]3)CCCCC2)cc1	n	x	x	x	x	x
CCC(CC)c1nnc(NC(=O)Oc2ccccc2)s1	n	n	n	n	-69	n
CCn1c(CN2CCCCC2)nc2cc(S(=O)(=O)N3CCCCC3)ccc21	n	n	n	n	-81	n
O=C1CCCC2=C1C(c1cccc(Oc3ccccc3)c1)c1c([nH]n(-c3ccccc3)c1=O)N2 (configuration not stated)	n	x	x	x	x	x
O=C1C=C(c2ccccc2)C(=O)N1Nc1ccccc1	n	u	n	n	u	n
Cc1cccc(-c2nc(S(=O)(=O)c3ccc(F)cc3)c(NCCCN3CCOCC3)o2)c1	n	n	n	n	-73	n
Cc1ccc(C(CNC(=O)C(=O)Nc2ccc3c(c2)OCCO3)N2CCN(C)CC2)cc1 (configuration not stated)	n	n	n	n	n	n
C/C(=N/NC(N)=S)c1cc2ccc(O)cc2oc1=O	n	n	n	n	n	n
COC(=O)c1ccc(NC(=O)N(C)CCc2noc(-c3ccc(C(=O)N4CCCC4)cc3)n2)cc1	n	x	x	x	x	x
SMILES	LDHA block	RGS4 inh	DRD3 agonist	Akt phos inh	D3 antag	PI4K2A inh
O=C1c2ccccc2NC(c2ccc3c(c2)OCO3)N1O (configuration not stated)	n	n	n	n	-57	n
Cn1c(=O)c2c(nc(NC3CCCCC3)n2CC(O)CO)n(C)c1=O (configuration not stated)	n	x	x	x	x	x
Cc1ccc(-c2nc3ccccc3c(=O)n2NC(=O)c2cccs2)cc1	n	n	n	n	-51	n
CC1(/[N+]([O-])=C/c2ccco2)CCCCC1=O (configuration not stated)	n	x	x	x	x	x
CC(C)(C)n1nnnc1C(c1ccccc1)N1CCN(c2ccccc2)CC1 (configuration not stated)	n	x	n	n	n	n
CCc1ccc(Nc2n[n+](-c3ccccc3)c(-c3c(Cl)cccc3Cl)s2)cc1	n	n	n	n	n	n
O=C(c1ccco1)N1CCN(c2ccccc2F)CC1	n	n	n	-117.2%	n	n
CCCCCCCCS(=O)(=O)CCO	n	x	x	x	x	x
Cc1ccc(CCNC(=O)c2cc3c(-c4ccccc4F)nn(C)c3s2)cc1	n	n	n	x	x	n
